Measurements from PubChem BioAssay AID463173 (ICCB-Longwood Screening Facility, Harvard Medical School, 2010).
In all, about 52,000 compounds went through this assay and about 4,300 (8.3%) were called active. Shown is part of a subset that was picked to be rich in actives. Unmarked numbers belong to inactive results. No stated cut-off is given here; in the data, active means survival mostly below about 52% (no sharp cut-off); inactive means mostly above about 56%.

The compounds below were run on DeltatarO mutant (assay: growth inhibition of S. aureus wild type versus tarO mutant, primary screen, teichoic acid synthesis inhibitors, RN4220, OD600 (AID 463173)). Settings: OD600, 18 h, active compounds read low, screened at 18.75 µg/mL (by protocol).
For `CCOc1ccc(C(=O)Nc2cc(-c3nc4ccccc4o3)ccc2C)cc1Cl`, the survival was 51%. With `CCc1nc2ccc(C(=O)NCCc3ccc(OC)cc3OC)cc2nc1CC` the survival was 68%. `COc1ccc(Cl)cc1NC(=O)c1cnc(N2CCCCC2)c2ccccc12` was tested, and the survival was 78%. With `CCOc1ccc2c(c1)c(=O)c(C(=O)c1ccccc1)cn2Cc1ccccc1` the survival was 87%. `CCSc1ncc(Cl)c(C(=O)Nc2ccc(S(=O)(=O)N3CCCCC3)cc2)n1` was tested, and the survival was 87%. `COc1cc(-c2noc(CN3CCN(c4cccc(Cl)c4)CC3)n2)cc(OC)c1OC` was tested, and the survival was 77%. In the case of `COc1ccc(NC(=O)c2nnn(Cc3ccc(Br)cc3F)c2N)c(OC)c1`, the survival is reported as 68%. `COc1cccc(-c2nc3c(C#N)c[nH]n3c2NC2CCCCC2)c1` was tested, and the survival was 72%. `CCCN(C(=O)Cn1ncc2c([nH]c3ccccc32)c1=O)c1ccc(F)cc1` was tested, and the survival was 101%. In the case of `Cc1ccc(Nc2sc(C(=O)c3ccc(F)cc3)c(N)c2S(=O)(=O)c2ccc(C)cc2)cc1`, the survival is reported as 116%. For `CCOC(=O)c1c(-c2ccc(OC)cc2)oc2ccc(OCc3ccc(F)cc3F)cc12`, the survival was 38% (active). With `COc1ccc(CNCCC(c2ccccc2)c2ccc3c(c2)OCO3)cc1` (centres undefined) the survival was -14% (active). In the case of `O=C1[C@@H]2CSC(c3ccc(Cl)cc3)N2C(=O)N1c1ccccc1` (some centres undefined), the survival is reported as 71%. Work on `CCOc1cc(CNc2ccc(O)cc2)ccc1OCc1ccc(Cl)cc1` yielded a survival of 53%. `O=C(c1ccccc1)N1CCCC(c2nc3c(nnn3Cc3ccc(F)cc3F)c(=O)[nH]2)C1` (centres undefined) showed a survival of 101%. `CC1=Nc2cc(C(=O)NCc3ccccc3Cl)ccc2Sc2c(C)ccc(C)c21` gave a survival of 79%. `O=C(NCC(c1cccnc1)N1CCN(Cc2ccccc2)CC1)C(=O)Nc1cccc(Cl)c1` (centres undefined) was tested, and the survival was 77%. In the case of `CCN(Cc1ccccc1)C(=O)Cn1c(=O)n(Cc2ccccc2)c(=O)c2c1c1cc(OC)ccc1n2C`, the survival is reported as 59%. With `CCCCC(=O)Nc1cccc(-c2nc3ccccc3s2)c1` the survival was 41% (active). `O=C(O)c1ccc2nc(-c3cc4cc(Cl)ccc4oc3=O)[nH]c2c1` gave a survival of 69%. Compound `COc1cccc(CNC(=O)c2nn(C)c3c2CS(=O)(=O)c2ccccc2-3)c1` has a survival of 74%. For `Cc1ccc(S(=O)(=O)c2nnn(CC(=O)Nc3ccccc3C)c2N)cc1C`, the survival was 91%. In the case of `CCOC(=O)C1CCCN(S(=O)(=O)c2ccc(N3CCCCS3(=O)=O)cc2)C1` (centres undefined), the survival is reported as 55%. For `CCN(c1ccccc1)S(=O)(=O)c1ccc(NC(=O)c2nc(S(C)(=O)=O)ncc2Cl)cc1`, the survival was -1% (active). With `COc1ccc2oc(=O)c(C(=O)N3CCC(C(N)=O)CC3)cc2c1` the survival was 79%.
